An excerpt weighted towards active compounds, which were near 11% of everything screened.
hNpr1 antagonist = antagonists of human natriuretic peptide receptor Npr1. P16066. 1.6% of 76,000 active. Potency, µM (highest dose often 46.3 µM), actives largely listed as inhibitors. HEK293 hNpr1 GloSensor cGMP, ANP-stimulated luminescence. AID 1347048; calls by dose curve; note: nearly all actives have a fitted effect of over 60% in size
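Compound pre-incubated 30 min at room temperature on GloSensor-loaded HEK293 cells stably carrying hNpr1 and the pGS-40F cGMP biosensor. Stimulation uses hNppA at 0.1 nM final; luminescence is taken at baseline and 20 min post-agonist.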
HEK293 tox = kills HEK 293 cells. 6.6% of 94,000 active. Potency, µM (highest dose often 115 µM), most hits filed as inhibitors. HEK 293 viability, ATP luminescence (CellTiter-Glo), 48-72 h; note: nearly all actives have a fitted effect of over 60% in size
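HEK 293 cells seeded at 250 cells/well were exposed to compound for 48 or 72 hr at 37 degree Celsius. Viability taken as ATP content by CellTiter-Glo luminescence.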
3T3 cytotox = cytotoxic compounds in NIH 3T3 cells; 4.3% of 94,000 active; NIH 3T3 viability, CellTiter-Glo ATP luminescence, 48-72 h; Potency, µM (series often up to 96.7 µM), most hits filed as inhibitors; AID 1345082; note: nearly all actives have a fitted effect of over 55% in size
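First NIH 3T3 cells are plated at 400 cells/well; next compound is pinned in; then plates incubate 48 or 72 hr at 37 °C; finally CellTiter-Glo is added and luminescence read after 10 min.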
FLuc inh-1 = inhibitors of firefly (Photinus pyralis) luciferase. Potency, µM (top dose mostly 115 µM), usual class: inhibitors. 2.5% of 76,000 active. purified P. pyralis luciferase, luminescence, biochemical. P08659. AID 1347043; note: nearly all actives have a fitted effect of over 65% in size
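Cell-free enzyme assay, 10nM P. pyralis luciferase, luciferin and ATP each at 10uM. Inhibition profiled over a 6-point titration, read as luminescence.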
FLuc SDR -ATP = firefly luciferase binding stabilization, ATP absent; shares compounds with FLuc inh-1; Purified FLuc-C-HiBiT, Nano-Glo HiBiT luminescence, no ATP; Potency, µM (series often up to 32.7 µM), most hits filed as activators; 7.8% of 1,300 active; note: nearly all actives have a fitted effect of over 55% in size
FLuc SDR ATP = firefly luciferase binding stabilization, ATP added | shares compounds with FLuc inh-1 | purified FLuc-C-HiBiT + ATP, HiBiT complementation luminescence | AID 1963319 | 8.7% of 1,300 active | Potency, µM (highest dose often 32.7 µM), actives largely listed as activators;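 note: signal reports ligand binding via conformational change of the enzyme rather than luciferase catalysis; nearly all actives have a fitted effect of over 55% in size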
FLuc inh-2 = blocks firefly luciferase enzymatic activity | shares compounds with FLuc inh-1 | purified FLuc-C-HiBiT enzyme, luciferin luminescence | Potency, µM (series often up to 32.7 µM), actives largely listed as inhibitors | 42% of 1,300 active | AID 1963320; note: nearly all actives have a fitted effect of over 70% in size
Each line names hits and unclear results; the compound was inactive in the other large screens (follow-up assays come after a bar, where shown). Unless noted, calls come from the whole dose curve; as a rule, active = well fitted curve in the direction sought with a large enough effect; inconclusive = small, poorly fitted or top-dose-only effect, or another doubt; inactive = no such curve, though single readings can be large; an effect the other way counts as inactive or inconclusive.

Clc1ccc(-c2nnc3n2CCN(Cc2ccsc2)C3)cc1	3T3 cytotox inconclusive (no result: hNpr1 antagonist, FLuc inh-1)
COc1ccc(-c2noc(Nc3ccccc3)n2)cc1	hNpr1 antagonist 10µM, HEK293 tox inconclusive, FLuc inh-1 1.1µM | FLuc SDR -ATP inactive | FLuc SDR ATP inconclusive | FLuc inh-2 2.2µM
O=C(Nc1cccc(C(F)(F)F)c1)c1nc2c(o1)CCN(CC1CC1)CC2	HEK293 tox inconclusive, 3T3 cytotox inconclusive
C[S+](=O)([O-])CCn1ncc2cc(OCc3cccc(-c4cccnc4)c3)ccc21	hNpr1 antagonist 28µM, HEK293 tox 79µM, 3T3 cytotox inconclusive, FLuc inh-1 5µM | FLuc SDR -ATP inactive | FLuc SDR ATP inconclusive | FLuc inh-2 16µM
CN(C)c1cccc(C(=O)NC2CCN(c3cc(-c4ccccc4)[nH]n3)C2)c1 (stereo unspecified)	HEK293 tox inconclusive, 3T3 cytotox inconclusive, FLuc inh-1 7.1µM | FLuc SDR -ATP inactive | FLuc SDR ATP 7.9µM | FLuc inh-2 7µM
NC1CCCCN(Cc2cc(-c3ccccc3OC(F)(F)F)no2)C1 (stereo unspecified)	HEK293 tox inconclusive, 3T3 cytotox inconclusive
CCOc1ccc(-c2cc3c(=O)n(CCNC(=O)c4cccc(N(C)C)c4)ccn3n2)cc1	HEK293 tox inconclusive, FLuc inh-1 2.5µM | FLuc SDR -ATP inactive | FLuc SDR ATP inconclusive | FLuc inh-2 3.9µM
CCCNC(=O)N1CCN2C(=O)c3cc(-c4cccc(C(F)(F)F)c4)ccc3NC(=O)[C@@H]2C1	HEK293 tox inconclusive, 3T3 cytotox inconclusive
CC(=O)NC1(C)CCN(Cc2cccc(-c3ccc4c(ccn4C)c3)c2)C1 (stereo unspecified)	hNpr1 antagonist inconclusive, HEK293 tox 89.1µM, 3T3 cytotox 79.4µM, FLuc inh-1 14.1µM | FLuc SDR -ATP inactive | FLuc SDR ATP inconclusive | FLuc inh-2 10.1µM
O=C(NC[C@H]1Cn2c(-c3ccc(F)cc3)cnc2CO1)c1cccnc1	FLuc inh-1 inconclusive
O=C(O)c1ccnc(-c2ccnc(NCCN3CCCCC3=O)n2)c1	FLuc inh-1 1.4µM | FLuc SDR -ATP inactive | FLuc SDR ATP 11µM | FLuc inh-2 inconclusive
O=c1[nH]nc2n1CCCCC2	none | FLuc SDR -ATP inactive | FLuc SDR ATP inactive | FLuc inh-2 inactive
COc1ccc(-n2c(=O)c(C(=O)N3CCC(c4ccccc4)CC3)nc3cccnc32)cc1	none (no result: hNpr1 antagonist, FLuc inh-1)
CC(CCc1ccc(O)cc1)N1CCOc2c(O)cc(-c3nc4ccccc4s3)cc2C1 (stereo unspecified)	none (no result: hNpr1 antagonist, HEK293 tox, 3T3 cytotox, FLuc inh-1) | FLuc SDR -ATP inactive | FLuc SDR ATP inactive | FLuc inh-2 inactive
CC(C)c1ccc(N2C(=S)N[C@H]3[C@@H](O)[C@H](O)C[C@@H](C(=O)N(C)Cc4ccccc4)[C@H]32)cc1	HEK293 tox 40µM, 3T3 cytotox 35µM, FLuc inh-1 3.2µM | FLuc SDR -ATP inactive | FLuc SDR ATP 11µM | FLuc inh-2 11µM
COc1cccc(-c2nc(-c3ccc(C(=O)O)cc3)no2)c1	none (no result: hNpr1 antagonist, HEK293 tox, 3T3 cytotox, FLuc inh-1) | FLuc SDR -ATP inconclusive | FLuc SDR ATP 0.88µM | FLuc inh-2 0.79µM
O=C(O)c1ccccc1-c1noc(-c2ccccc2F)n1	none (no result: hNpr1 antagonist, HEK293 tox, 3T3 cytotox, FLuc inh-1) | FLuc SDR -ATP inactive | FLuc SDR ATP inconclusive | FLuc inh-2 inconclusive
CCC[C@H](C)Oc1nc(N)c2[nH]c(=O)n(CCCCCN3CCCCC3)c2n1	none (no result: hNpr1 antagonist, HEK293 tox, 3T3 cytotox, FLuc inh-1) | FLuc SDR -ATP inactive | FLuc SDR ATP inactive | FLuc inh-2 inactive
COCc1ccc2c(c1)c(OC(C)(C)C(=O)NC1CCOCC1)nn2Cc1cccnc1	3T3 cytotox inconclusive
Cc1cc(CNC(=O)C2CCCCn3nnnc32)c2[nH]c(-c3ccccc3)c(C)c2c1 (stereo unspecified)	HEK293 tox 25µM, 3T3 cytotox 35µM, FLuc inh-1 8.9µM | FLuc SDR -ATP inactive | FLuc SDR ATP inactive | FLuc inh-2 inconclusive
COc1ccc(-c2noc(N3CCc4ccccc43)n2)cc1	hNpr1 antagonist inconclusive, FLuc inh-1 1.6µM | FLuc SDR -ATP inactive | FLuc SDR ATP inconclusive | FLuc inh-2 3.1µM
Nc1nc2c(ncn2COCCO)c(=O)[nH]1	none (no result: hNpr1 antagonist, HEK293 tox, 3T3 cytotox, FLuc inh-1) | FLuc SDR -ATP inactive | FLuc SDR ATP inactive | FLuc inh-2 inactive
COc1ccc(Nc2nc(-c3cccc(OC)c3)no2)cc1	hNpr1 antagonist inconclusive, HEK293 tox inconclusive, FLuc inh-1 2.5µM | FLuc SDR -ATP inactive | FLuc SDR ATP inactive | FLuc inh-2 7.9µM

Screens: PubChem BioAssay, National Center for Advancing Translational Sciences (NCATS)
